Experimental findings from PMC5540273 (PLoS ONE, 2017) are described below.
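Note: kd values determined as follow-up on hits from a single-replicate KINOMEscan panel screen.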

One assay deals with PDGFRA.
As for `Cn1ccc2ncnc(Oc3ccc(NC(=O)Nc4cccnc4)c(Cl)c3)c21`, the Kd – broadly, the concentration at which binding is half-saturated – is 110 nM.

As for `Cc1ccc(NC(=O)c2cccc(C#N)c2)cc1-c1ccc(C(=O)Nc2ccncc2)cc1` [GSK1398463], binding was put at a Kd of 170 nM.

The compound `O=C(Nc1ccccc1)Nc1ccc(Oc2ccc3nccn3n2)cc1` yielded a Kd of 71 nM.

The subject of another assay is PDGFRB.
As to `Cn1ccc2ncnc(Oc3ccc(NC(=O)Nc4cccnc4)c(Cl)c3)c21`, the Kd came out at 95 nM.

`COc1ccc(NC(=O)Nc2ccc(C)c(-c3ccc(C(=O)Nc4ccncc4)cc3)c2)cc1` [GSK1398475] registered a Kd of 48 nM.

In turn, `O=C(Nc1n[nH]c2nc(-c3ccco3)c(Br)cc12)c1ccc(CN2CCCC2)cc1.O=C(O)[C@H](O)[C@@H](O)C(=O)O` [SB-742352] came in with a Kd of 67 nM.

Compound `COc1cc2c(Nc3cccc(NC(=O)c4ccccc4)c3)ncnc2cc1OCCCN1CCOCC1` [GSK223810] registered a Kd of 560 nM.

Turning to `Cc1ccc(NC(=O)c2cccc(C#N)c2)cc1-c1ccc(C(=O)Nc2ccncc2)cc1` [GSK1398463], the Kd stood at 13 nM.

`O=C(Nc1ccccc1)Nc1ccc(Oc2ccc3nccn3n2)cc1` yielded a Kd of 62 nM.

The compound `CC(=O)Nc1n[nH]c2ncc(-c3ccccc3)cc12` [SB-548492] came in with a Kd of 270 nM.

The test system of another assay is PDPK1.
In the case of `CSc1ccc(NC2=C(c3ccccc3Cl)C(=O)NC2=O)cc1` [SB-342411], the Kd was over 10000 nM.

As for `CC(C)(C)OC(=O)NC1CCCN(c2cc(-c3ccc4c(N)n[nH]c4c3)nc(N)n2)C1` (centres unmarked) [GSK2286096], the Kd was 37 nM.

In turn, `COc1cc2c(Nc3cccc(NC(=O)c4ccccc4)c3)ncnc2cc1OCCCN1CCOCC1` [GSK223810] registered a Kd of over 10000 nM.

Compound `Nc1nc(-c2ccc3c(N)n[nH]c3c2)cc(N2CCCCC2)n1` [GSK2228768] came in with a Kd of 540 nM.
